Numbering of substitutions follows the chain as printed.
What was measured:
Assay in all cases: HT-SELEX; high values mean tight binding
Conditions in all cases: protein: recombinant; vector His6-GST; dsDNA, one strand shown
[1] = biological target: T1, SALL4 ZFC4 WT (HT-SELEX) (Mus musculus, UniProt Q8BX22 870-940)
T1 sequence: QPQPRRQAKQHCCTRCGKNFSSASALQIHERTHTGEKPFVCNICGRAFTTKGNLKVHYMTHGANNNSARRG
Procedure, shortened: (§1)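 Up to 6 cycles of selection were run in triplicate. In each, purified recombinant mouse SALL4 zinc finger cluster 4 (residues 870–940, 1 µg) was incubated with library DNA (1.5 µg first cycle, 200 ng later) in 100 µl of 10 mM Tris–HCl pH 7.5, 50 mM NaCl, poly(dI-dC), DTT for 10 min at room temperature, then complexes were captured on Ni2+ beads, washed and PCR-amplified; final pools were MiSeq-sequenced and scanned for 6-mers. Binding signal is each canonical k-mer's read fraction as fold change versus the initial random library.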

[2] = biological target: T2, SALL4 ZFC4 R900W (HT-SELEX) (Mus musculus, UniProt Q8BX22 870-940, R900W)
T2 sequence: T1 sequence with R31W
Procedure, shortened: as §1

[3] = biological target: T3, SALL4 ZFC4 G921D (HT-SELEX) (Mus musculus, UniProt Q8BX22 870-940, G921D)
T3 sequence: T1 sequence with G52D
Procedure, shortened: as §1

Sequence	binding signal [1] [fold-change vs cycle 0]	binding signal [2] [fold-change vs cycle 0]	binding signal [3] [fold-change vs cycle 0]
ATAATG	2.28 ± 0.148	2.02 ± 0.123	1.81 ± 0.182
CCATAA	1.51 ± 0.0387	1.36 ± 0.0383	1.28 ± 0.051
TCAAAA	1.67 ± 0.118	1.58 ± 0.0814	1.5 ± 0.116
CATCGA	0.706 ± 0.0155	0.749 ± 0.0387	0.854 ± 0.0254
CTATTA	2.26 ± 0.136	2.05 ± 0.132	1.81 ± 0.165
ATACTA	2.04 ± 0.115	2.07 ± 0.172	1.84 ± 0.179
GAACAA	1.17 ± 0.0569	1.32 ± 0.0741	1.28 ± 0.0879
AGTTGA	1.26 ± 0.0298	1.43 ± 0.0288	1.37 ± 0.0654
AATTTG	1.6 ± 0.112	1.56 ± 0.101	1.51 ± 0.0903
ACCTCG	0.423 ± 0.0256	0.498 ± 0.00774	0.604 ± 0.0431
CCTTGC	0.381 ± 0.0117	0.45 ± 0.00496	0.554 ± 0.0487
ACTTCG	0.679 ± 0.0273	0.7885 ± 0.004	0.854 ± 0.0495
TAGAAA	2.03 ± 0.103	1.91 ± 0.061	1.69 ± 0.141
ATTTAC	1.95 ± 0.0871	1.9 ± 0.0674	1.69 ± 0.111
CTCCCC	0.313 ± 0.0129	0.36 ± 0.0359	0.456 ± 0.0544
CCGTTC	0.364 ± 0.0226	0.435 ± 0.0276	0.511 ± 0.0586
CGTTCA	0.712 ± 0.0321	0.811 ± 0.0256	0.871 ± 0.0211
AAACGC	0.392 ± 0.00979	0.449 ± 0.0166	0.58 ± 0.0501
ATTAGG	1.38 ± 0.0909	1.48 ± 0.0913	1.4 ± 0.0983
GAGTAA	1.45 ± 0.0607	1.57 ± 0.0835	1.43 ± 0.106

Sequence	binding signal [1] [fold-change vs cycle 0]	binding signal [2] [fold-change vs cycle 0]	binding signal [3] [fold-change vs cycle 0]
CCAGAA	0.726 ± 0.028	0.821 ± 0.0147	0.852 ± 0.0285
ATCGTG	0.701 ± 0.0455	0.775 ± 0.0256	0.876 ± 0.0311
GATTTA	1.94 ± 0.0986	1.84 ± 0.0979	1.71 ± 0.128
GATAGC	0.692 ± 0.0348	0.798 ± 0.0237	0.8754 ± 0.00393
CAATGA	1.32 ± 0.056	1.47 ± 0.0677	1.4 ± 0.0741
CAAACC	0.669 ± 0.0487	0.765 ± 0.014	0.864 ± 0.0462
GCCAAA	0.353 ± 0.00667	0.404 ± 0.0166	0.545 ± 0.0739
ATAATA	4.87 ± 0.591	2.66 ± 0.215	2.24 ± 0.293
AACCTA	1.37 ± 0.0609	1.47 ± 0.0701	1.4 ± 0.0994
AATTAC	2.12 ± 0.116	2 ± 0.127	1.82 ± 0.181
CTTCCA	0.834 ± 0.0174	0.975 ± 0.0211	1.02 ± 0.0304
GGAGAA	0.849 ± 0.0319	0.985 ± 0.0471	0.959 ± 0.0602
GTAAAC	1.27 ± 0.0422	1.39 ± 0.0625	1.32 ± 0.0873
AACAGA	1.28 ± 0.057	1.41 ± 0.0434	1.35 ± 0.0868
ATTCAG	1.31 ± 0.0442	1.44 ± 0.0342	1.36 ± 0.0925
TAAACA	1.9 ± 0.127	1.91 ± 0.125	1.73 ± 0.187
GTTGCA	0.582 ± 0.0571	0.661 ± 0.0273	0.75 ± 0.0252
GAGGAC	0.456 ± 0.0333	0.581 ± 0.0167	0.671 ± 0.0146
AATTCA	2.33 ± 0.187	1.93 ± 0.125	1.77 ± 0.161
GAATGC	0.632 ± 0.0438	0.728 ± 0.0366	0.816 ± 0.0183

Sequence	binding signal [1] [fold-change vs cycle 0]	binding signal [2] [fold-change vs cycle 0]	binding signal [3] [fold-change vs cycle 0]
ATAGGA	1.48 ± 0.0224	1.56 ± 0.056	1.45 ± 0.0712
CTACGA	0.656 ± 0.0504	0.762 ± 0.0209	0.827 ± 0.0362
GTCGAA	0.506 ± 0.0326	0.599 ± 0.0193	0.7 ± 0.0299
AACTAC	1.27 ± 0.0931	1.37 ± 0.099	1.32 ± 0.108
AACGGG	0.4 ± 0.0225	0.466 ± 0.0176	0.54 ± 0.0483
GAAGCA	0.667 ± 0.0348	0.784 ± 0.0247	0.88 ± 0.0121
ATAAAC	2.24 ± 0.173	2.02 ± 0.13	1.76 ± 0.163
AAGGCA	0.566 ± 0.0136	0.683 ± 0.00728	0.777 ± 0.0437
AACATC	1.26 ± 0.068	1.37 ± 0.098	1.34 ± 0.101
CCAACA	0.656 ± 0.00995	0.739 ± 0.0191	0.817 ± 0.0303
AGCCTC	0.316 ± 0.0162	0.401 ± 0.0165	0.536 ± 0.0409
ATTGCG	0.438 ± 0.0111	0.47 ± 0.0102	0.614 ± 0.0595
GGCTAC	0.316 ± 0.0371	0.356 ± 0.0124	0.493 ± 0.0659
ATACAG	1.33 ± 0.0931	1.41 ± 0.0818	1.36 ± 0.0886
AATAGC	1 ± 0.0454	1.07 ± 0.0474	1.11 ± 0.00486
ACCGGA	0.381 ± 0.0137	0.447 ± 0.0161	0.56 ± 0.0517
AATTCG	0.945 ± 0.024	1.008 ± 0.0043	1.07 ± 0.0346
CAGTTC	0.794 ± 0.00773	0.912 ± 0.0408	0.935 ± 0.0458
AGACCG	0.32 ± 0.0198	0.393 ± 0.0317	0.525 ± 0.0509
GTCAGA	0.728 ± 0.0316	0.836 ± 0.0595	0.887 ± 0.0403
